NPSR antagonist – qHTS Assay for Antagonists of the Neuropeptide S Receptor: cAMP Signal Transduction. Q6W5P4. CHO-NPSR cells, cAMP TR-FRET, antagonist mode. Potency, µM (highest dose often 38.3 µM), for inactives: at the top dose activity change, negative = inhibition, most hits filed as inhibitors. 1% of 220,000 active. AID 1461, 2008; note: nearly all actives have a fitted effect of over 50% in size
Tau fibril ThT – qHTS for Inhibitors of Tau Fibril Formation, Thioflavin T Binding; recombinant tau K18 P301L, heparin-induced fibrillization, ThT fluorescence; Microtubule-associated protein tau (Homo sapiens), P10636; 2.1% of 270,000 active; Potency, µM (highest dose often 57.4 µM), without a hit: at the top dose activity, negative = inhibition, usual class: inhibitors; AID 1460, 2008; note: nearly all actives have a fitted effect of over 55% in size
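In this qHTS, human K18 P301L tau is incubated with compound and heparin for 6 hr at 37 C, and Thioflavin T fluorescence then reports fibril load.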
HPGD inh – qHTS Assay for Inhibitors of HPGD (15-Hydroxyprostaglandin Dehydrogenase) | 15-hydroxyprostaglandin dehydrogenase [NAD(+)] (Homo sapiens), P15428 | purified HPGD, NADH fluorescence kinetic, PGE2 substrate | Potency, µM, without a hit: at the highest dose activity change, negative = inhibition, most hits filed as inhibitors | 4.3% of 150,000 active | AID 894, 2007; active = well fitted inhibition curve with a large enough effect, not every such curve was filed as active; inconclusive = small, poorly fitted or top-dose-only effect, or another doubt; inactive = no such curve, though single readings can be large or run the other way
Target sequence (P15428 whole entry, looked up): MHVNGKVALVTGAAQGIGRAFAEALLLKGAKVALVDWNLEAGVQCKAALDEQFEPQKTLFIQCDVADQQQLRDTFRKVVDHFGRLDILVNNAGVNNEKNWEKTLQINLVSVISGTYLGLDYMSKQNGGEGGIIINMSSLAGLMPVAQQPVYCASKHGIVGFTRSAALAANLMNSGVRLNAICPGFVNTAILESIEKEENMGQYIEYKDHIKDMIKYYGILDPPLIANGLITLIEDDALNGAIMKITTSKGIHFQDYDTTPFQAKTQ
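20 nM HPGD preincubated 15 min at room temperature with compound in 50 mM Tris-HCl pH 8, 0.01% Tween 20. Started with 1 mM NAD+ and 30 uM prostaglandin E2; NADH fluorescence (360/450 nm) read 5 times over 30-s intervals, last minus first.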
Tau FP inhib – qHTS for Inhibitors of Tau Fibril Formation, Fluorescence Polarization | K18 P301L tau heparin fibrillization, Alexa594 FP, 6 h | Potency, µM (titrated, usually from 57.7 µM), for inactives: at the top dose activity, negative = inhibition, usual class: inhibitors | AID 1468, 2008 | 0.39% of 280,000 active; note: nearly all actives have a fitted effect of over 55% in size
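Steps: dispense K18 P301L tau (15 uM plus 0.24 uM Alexa 594 tracer, final) in pH 7 sodium acetate; add compound; add heparin (20 uM final); incubate 6 hr, 37 C; add ThT (30 uM final); after 1 hr ambient, read FP.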
Tau fluor cs – Counterscreen qHTS for Inhibitors of Tau Fibril Formation, Fluorescence Polarization | tau K18 P301L Alexa594 fluorescence, heparin fibrillization | Potency, µM (titrated, usually from 57.7 µM), inactives show at the highest dose activity change, negative = decrease | 0.93% of 280,000 active; note: nearly all actives have a fitted effect of over 55% in size
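Human tau K18 P301L (15 uM unlabeled, 0.24 uM Alexa 594-labeled) in 100 mM sodium acetate pH 7 with 20 uM heparin, 6 hr at 37 C. ThT 30 uM added, 1 hr ambient; Alexa 594 FP and total fluorescence read at 555/632 nm.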
ALDH1A1 inh – qHTS Assay for Inhibitors of Aldehyde Dehydrogenase 1 (ALDH1A1); Aldehyde dehydrogenase 1A1 (Homo sapiens), P00352; Purified ALDH1A1, NADH fluorescence, propionaldehyde substrate; Potency, µM (highest dose often 75.3 µM), inactives show top-dose activity, negative = inhibition, usual class: inhibitors; 7.3% of 220,000 active; active = well fitted inhibition curve with a large enough effect, not every such curve was filed as active; inconclusive = small, poorly fitted or top-dose-only effect, or another doubt; inactive = no such curve, though single readings can be large or run the other way;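 note: plate controls were no enzyme wells and a reference inhibitor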
Target sequence (P00352 whole entry, looked up): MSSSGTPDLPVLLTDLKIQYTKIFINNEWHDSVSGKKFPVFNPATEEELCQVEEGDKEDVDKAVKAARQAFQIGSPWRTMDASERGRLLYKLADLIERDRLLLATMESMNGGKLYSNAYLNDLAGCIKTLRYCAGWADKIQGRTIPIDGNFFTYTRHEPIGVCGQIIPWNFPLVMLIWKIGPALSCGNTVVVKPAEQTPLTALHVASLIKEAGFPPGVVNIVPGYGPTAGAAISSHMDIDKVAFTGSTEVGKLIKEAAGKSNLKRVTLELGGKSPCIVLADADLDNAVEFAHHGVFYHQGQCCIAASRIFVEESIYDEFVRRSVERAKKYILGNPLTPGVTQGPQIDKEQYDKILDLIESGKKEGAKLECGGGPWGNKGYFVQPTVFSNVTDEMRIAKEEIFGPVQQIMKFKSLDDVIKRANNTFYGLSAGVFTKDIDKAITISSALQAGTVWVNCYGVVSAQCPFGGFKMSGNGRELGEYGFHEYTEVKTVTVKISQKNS
* marks the source's active call; other numbers are inactive results; ? = inconclusive; . = not tested or not shown; [ ] = dose if it differs, or a comment. Most compounds without a hit are left out; they make up all but 9.5% or so of the library. Unless noted, calls come from the whole dose curve; as a rule, active = well fitted curve in the direction sought with a large enough effect; inconclusive = small, poorly fitted or top-dose-only effect, or another doubt; inactive = no such curve, though single readings can be large; an effect the other way counts as inactive or inconclusive. Unless noted, % is set by controls: 0 for no effect and ±100 for the full control effect; potency is the fitted concentration of half-maximal effect.

SMILES	NPSR antagonist	Tau fibril ThT	HPGD inh	Tau FP inhib	Tau fluor cs	ALDH1A1 inh
O=C(CN1CCCC1)NCC12CC3CC(CC(C3)C1)C2	-2.2%[46.1 µM]	6.5%	-8.2%	3.9%	11.7%	?
Cc1ccc(C)c(CN2C(=O)c3ccccc3S(=O)(=O)c3ccc(C(=O)Nc4cc(F)ccc4F)cc32)c1	.	5.9%	.	?	-13.3%	.
CC(C)(C)c1cnnn1-c1ccc(C(=O)CCl)cc1	-23.4%[46.1 µM]	-6.3%	14.1µM*	2.2%	4.5%	0.708µM*
CSC1=C(C#N)C(c2sccc2C)CC(=O)N1 (stereo unspecified)	-3.5%	-4.7%	.	-8.0%	-1.4%	10µM*
CC1CCN(S(=O)(=O)c2ccc3c(ccc(=O)n3CC(=O)Nc3cccc(F)c3)c2)CC1	.	9.0%	.	?	-23.7%	.
S=c1[nH]nc(CNc2cccc(Cl)c2)o1	1.6%	-8.6%	.	0.2%	5.6%	31.6µM*
Cc1cc(C)cc(C(=O)NC(=S)Nc2ccc3c(c2)OCCO3)c1	4.2%[46.1 µM]	-13.4%	.	?	?	12.6µM*
Cc1ccc(-c2n[nH]c(=S)n2/N=C/c2ccc(C)s2)cc1	?	-14.9%	3.98µM*	1.9%	-8.9%	2.7%
CCOC(=O)c1cc(-c2cccnc2)nn1-c1ccccc1	-4.2%	-1.2%	.	-2.3%	-3.1%	-7.6%
Cc1cc(C(=O)Nc2nc3c(s2)CCCC3)no1	-22.0%[46.1 µM]	-4.1%	-17.6%	-0.1%	0.8%	11.2µM*
C=CCNC(=O)c1ccc(C(=O)c2ccccc2)cc1	-9.3%[46.1 µM]	-1.9%	12.6µM*	-8.9%	-5.1%	?
O=S(=O)(NC1CCCC1)c1ccc(S(=O)(=O)N(Cc2cccs2)CC2CCCO2)cc1 (stereo unspecified)	-15.0%[46.1 µM]	-4.7%	-16.3%	0.1%	-19.0%	25.1µM*
COc1cc(/C=N/NC(=O)c2cccnc2)ccc1OS(=O)(=O)c1ccc(F)cc1	-4.3%[46.1 µM]	-9.4%	-12.1%	?	-18.8%	3.6%
CCOc1cccc(N2C(=O)CC(N(CCc3ccc(OC)c(OC)c3)C(=O)CC)C2=O)c1 (stereo unspecified)	-9.4%[46.1 µM]	-9.2%	-2.3%	0.4%	-1.2%	-0.2%
Cc1cnc(CNc2ccnc(-c3ccc(C(=O)N(C)C)cc3)n2)cn1	.	-4.5%	5.62µM*	3.3%	-1.2%	-5.5%
CC(C)[C@H](NS(=O)(=O)c1ccccc1)C(=O)OCC(=O)Nc1ccc2c(c1)OCO2	-4.7%	-8.1%	0.2%	-2.9%	-13.2%	-9.5%
COc1cc(C)c(NC(=S)Nc2ccc(Cl)c(Cl)c2)cc1OC	-13.4%[46.1 µM]	-2.6%	15.8µM*	10.1%	-1.7%	8.91µM*
CCOC(=O)c1cccc(NC(=O)CC2C(=O)N(c3ccc(C)cc3)C(=O)N2Cc2cccc(OC)c2)c1 (stereo unspecified)	.	4.4%	.	-6.1%	?	.
CCOCCCNC(=O)CN1C(=O)c2c(c3ccccc3n2C)C1c1ccc(OC)cc1 (stereo unspecified)	.	-6.0%	.	3.4%	-3.4%	.
COc1ccccc1CNC(=O)C1CCCN(c2nn3cc(-c4ccc(F)cc4)nc3s2)C1 (stereo unspecified)	.	?	.	-5.1%	-14.9%	.
CS(=O)(=O)Nc1ccc([N+](=O)[O-])cc1OC1CCCCC1	.	?	-28.5%	-2.1%	-18.9%	22.4µM*
C=C(C)Cn1cnc2c(oc3nc4c(cc32)CCCC4)c1=O	17.5%	-11.0%	.	8.2%	-3.3%	1µM*
CCC(C)(C)NC(=O)C1CCN(S(=O)(=O)c2c(C)noc2/C=C/c2ccc(C)cc2)CC1	.	13.1%	.	3.5%	12.0%	.
COc1ccc(CC2NCCC3(O)CCCCC23)cc1 (stereo unspecified)	-3.3%[46.1 µM]	-7.7%	-18.8%	-0.8%	4.9%	15.8µM*
[O-][N+]1=c2ccc(Nc3ccccc3)cc2=NC12CCCCC2	10µM*	7.08µM*	-19.5%	?	?	3.55µM*
SMILES	NPSR antagonist	Tau fibril ThT	HPGD inh	Tau FP inhib	Tau fluor cs	ALDH1A1 inh
COc1cccc(NC(=O)CSc2nc(-c3ccccc3)nc3c2Cc2cc(Cl)ccc2O3)c1	.	4.3%	.	-6.8%	-2.6%	.
COC(=O)c1[nH]c2ccc(F)cc2c1NC(=O)CCN1CCN(Cc2ccc3c(c2)OCO3)CC1	7.8%[7.67 µM]	-3.9%	?	0.0%	-18.0%	?
COc1cc(/C=C(\C#N)C(=O)c2c[nH]c3ccccc23)cc(OC)c1O	-34.2%	15.8µM*	.	8.7%	-8.0%	7.5%
Cc1c(C(=O)NNC(=S)Nc2cccc(Cl)c2)nnn1-c1ccccc1	-8.2%	?	-28.8%	11.5%	-27.0%	11.2µM*
CSc1ccc(-c2nc3ccc(C)cn3c2Nc2ccccc2C)cc1	.	-9.4%	.	-1.9%	-22.3%	.
COC(=O)/C(=N/Nc1ccccc1C)Sc1nnc(C(O)c2ccccc2)n1-c1ccccc1 (stereo unspecified)	7.1%	8.2%	31.6µM*	2.2%	8.6%	-5.2%
Cn1c(-c2cccc3ccccc23)n[nH]c1=S	1.0%	8.9%	-23.5%	-4.6%	7.3%	-6.1%
S=C1NC=NC2N=CNC12 (stereo unspecified)	.	.	?	.	.	2.24µM*
COC(=O)COc1ccc(S(=O)(=O)N2CCCCCC2)cc1	0.6%	7.4%	.	0.9%	-0.6%	-2.3%
Cn1c(=O)cc(SCC(=O)N2CCCC2)c2ccc(Cl)cc21	?	-6.5%	14.1µM*	-2.6%	-0.1%	?
COc1cc([N+](=O)[O-])cc(/C=N/NC(=O)c2cc(C)nc3ccccc23)c1O	-1.6%	14.1µM*	.	-8.3%	-22.2%	.
CN(C)c1ccc(C(C#N)c2ccccc2)nn1 (stereo unspecified)	4.0%	-4.4%	.	9.1%	0.4%	10µM*
CCc1cc2c(=O)n(CCC(C)C)c(=S)[nH]c2s1	-29.6%	-7.3%	.	4.1%	-4.2%	15.8µM*
CC(C)CNC(=O)NC(=O)COc1c(F)c(F)cc(F)c1F	-16.3%[46.1 µM]	?	.	?	15.8µM*[quencher]	?
CC(=O)c1ccc(NC(=S)NCCc2cccc(Cl)c2)cc1	-36.5%	3.3%	.	25.1µM*	?	-6.5%
COC(=O)c1ccc(NC(=O)c2c(NCc3cccc(F)c3)sc3c2CCCC3)cc1	.	?	.	-6.0%	?	.
